# p53 mut binder: binders of human mutant p53; small molecule microarray binding, anti-GST fluorescence; calls only; 0.4% of 17,000 active; AID 624136;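 active = compounds whose four printed spots each glow above background more than chance allows, each with a p-value under 7%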
# NFkB binder: binds human NF-kappa-B p105 on microarray; Small molecule microarray, anti-His fluorescence binding; P19838; calls only; 1.3% of 17,000 active;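 active = spot fluorescence over background significantly raised, with a chance value under 7% in all four replicate spots of the compound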;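 also: probe protein is his-tagged human p50 processed subunit at 1 µg/ml; raw spot fluorescence signals with no normalization applied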
# c-Myc SMM: c-Myc (human) binding | P01106 | small molecule microarray, His-c-Myc binding, anti-His fluorescence | calls only | 1.5% of 17,000 active | AID 624141;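 active = spot fluorescence over background with P-value below 7% in all four replicate spots, showing protein binding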;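 also: score is binary with 100 for all four spots passing and 0 otherwise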
# Target sequence (P01106 whole entry, looked up): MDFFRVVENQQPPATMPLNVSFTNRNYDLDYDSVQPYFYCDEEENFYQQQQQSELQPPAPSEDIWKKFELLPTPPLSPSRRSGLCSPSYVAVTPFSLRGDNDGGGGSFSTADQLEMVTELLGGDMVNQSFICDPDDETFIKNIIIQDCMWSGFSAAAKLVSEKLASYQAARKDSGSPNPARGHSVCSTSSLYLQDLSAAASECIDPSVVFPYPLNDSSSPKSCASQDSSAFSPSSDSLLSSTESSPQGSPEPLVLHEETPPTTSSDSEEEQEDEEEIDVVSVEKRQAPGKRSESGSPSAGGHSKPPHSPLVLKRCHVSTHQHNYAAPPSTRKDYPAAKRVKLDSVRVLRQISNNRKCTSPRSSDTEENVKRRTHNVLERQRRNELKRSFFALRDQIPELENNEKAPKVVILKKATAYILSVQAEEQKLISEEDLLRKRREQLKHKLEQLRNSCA
# STAT3 binder: binds human STAT3 on microarray; P40763; Small molecule microarray, His-STAT3 binding, anti-His fluorescence; calls only; AID 624138; 0.2% of 17,000 active;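 active = compounds whose four printed spots each show fluorescence over background unusually high for their array block, chance value under 7%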
# p53 PUMA act: re-activators of the mutant p53 pathway; AID 624151; SW480 PUMA-promoter luciferase, p53 mutant reactivation; activation, % at 9.98 µM; 1.5% of 28,000 active; in the data active = activation above about 52%
# * = called active by the depositor; i = inactive; . = no result shown; + = active, no number. Hits are enriched below; roughly 2.6% of the tested compounds scored in any of these assays.
SMILES,p53 mut binder,NFkB binder,c-Myc SMM,STAT3 binder,p53 PUMA act
N#Cc1c(NC(=O)Cn2cnc3ccccc3c2=O)sc2c1CCC2,.,.,.,.,3
O=C(CSc1n[nH]c(-c2ccncc2)n1)N1c2ccccc2Sc2ccccc21,.,.,.,.,-11
C[C@H](CO)N1C[C@H](C)[C@@H](CN(C)C(=O)Nc2ccccc2)OCCCC[C@H](C)Oc2ccc(NC(=O)Nc3ccccc3)cc2C1=O,i,+,+,i,-2
COc1ccc(C(=O)Nc2ccccc2C(=O)NC(C(=O)O)C(C)C)cc1 (configuration not stated),i,i,+,i,3
Cc1nn(Cc2cccc(C(=O)NCc3ccccn3)c2)c(C)c1Cl,.,.,.,.,8
C[C@@H]1CN([C@@H](C)CO)C(=O)c2cc(NC(=O)C3CCCCC3)ccc2O[C@@H](C)CCCCO[C@H]1CN(C)C(=O)Nc1ccccc1,i,i,i,i,4
Cc1ccc(NC(=O)CSc2nnc(-c3ccc(Br)cc3)o2)cc1Cl,.,.,.,.,46
CC(=O)c1cccc(NC(=O)CN2C(=O)c3ccccc3S2(=O)=O)c1,i,i,i,i,-13
COC(=O)C(CC#Cc1ccc2c(c1)[C@]1(C(=O)N2)[C@H](C(=O)N2CCN(c3ncccn3)CC2)[C@H]2C(=O)O[C@H](c3ccccc3)[C@H](c3ccccc3)N2[C@@H]1c1ccc(OCCO)cc1)C(=O)OC,i,+,i,i,.
NC(=O)NCC#Cc1ccc2c(c1)[C@]1(C(=O)N2)[C@H](C(=O)N2CCCCCCC2)[C@H]2C(=O)O[C@H](c3ccccc3)[C@H](c3ccccc3)N2[C@@H]1c1ccccc1OCCO,+,i,+,i,.
C[C@@H]1CN([C@@H](C)CO)C(=O)c2cc(NS(=O)(=O)c3cccs3)ccc2O[C@@H](C)CCCCO[C@@H]1CN(C)C(=O)CCC(F)(F)F,i,+,i,i,-2
Cc1cc(=O)[nH]c(SCCOc2ccc(Br)cc2Cl)n1,.,.,.,.,80*
O=C(Nc1ccccc1)N[C@H](Cc1ccccc1)Cn1cc(CN2C(=O)COC[C@H]2c2ccccc2)nn1,+,i,i,i,.
CS(=O)(=O)N(CC(=O)Nc1c(F)cccc1F)c1cccc(Br)c1,.,.,.,.,7
COc1ccccc1CN1CC(C(=O)O)CC1=O (configuration not stated),i,i,+,i,-1
Fc1ccccc1OCCCCSc1ncccn1,i,i,i,i,31
COc1ccc(CNc2nc(-c3ccc(Cl)cc3)nn2C(=O)c2ccco2)cc1,.,.,.,.,87*
CCOC(=O)c1cc(-c2ccccc2)sc1NC(=S)Nc1cnccn1,i,i,i,i,-32
Cc1ccc2c(c1O)C(=O)c1ccc(O[C@@H]3O[C@H](CO[C@@H]4OC[C@@H](O)[C@H](O)[C@H]4O)[C@@H](O)[C@H](O)[C@H]3O)cc1C2=O,i,i,i,i,2
COc1ccccc1/C=C/C(=O)N1CCCC(c2ccccc2)C1 (configuration not stated),.,.,.,.,101*
CC1OC(O[C@H]2CC[C@@]3(C)C(CC[C@]4(C)C3CC=C3[C@@H]5CC(C)(C)C[C@@H](O)[C@]5(C)CC[C@]34C)[C@@]2(C)CO)C(OC2OC(C(=O)O)C(O)C(O)C2OC2OCC(O)C(O)C2O)C(O)C1O (some centres not stated),i,i,i,i,-6
C=CCN1C(=O)/C(=C2\SC(N3CCCCC3)=NC2=O)c2ccccc21,.,.,.,.,68*
COc1ccc(NC(=O)c2ccc(OC(C)C(=O)O)cc2)cc1Cl (configuration not stated),i,+,i,i,9
N#Cc1cc2c(nc1SCC(=O)Nc1ccccc1C(F)(F)F)CCC2,.,.,.,.,111*
N#Cc1c(NC(=O)c2cc3nc(-c4ccco4)cc(C(F)(F)F)n3n2)sc2c1CCCCC2,.,.,.,.,-9
Cc1noc(C)c1NC(=O)Nc1ccc2c(c1)C(=O)N([C@H](C)CO)C[C@H](C)[C@@H](CN(C)C(=O)C1CCCCC1)OCCCC[C@H](C)O2,i,i,+,i,4
NC(=O)NCC#Cc1ccc2c(c1)[C@]1(C(=O)N2)[C@H](c2ccccc2OCCO)N2[C@H](c3ccccc3)[C@H](c3ccccc3)OC(=O)[C@H]2[C@@H]1C(N)=O,i,i,i,i,.
C[C@H](CO)N1C[C@H](C)[C@H](CN(C)C(=O)NC2CCCCC2)Oc2c(NC(=O)Nc3ccc(C(F)(F)F)cc3)cccc2C1=O,i,i,i,i,-2
